PubChem BioAssay
“And” between values parts separate entries of the source, which are not always exact repeats. Equal entries are not always repeated. The source made the active and inactive calls.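 The calls were made as follows, unless noted: active = thallium flux through the channel raised or lowered by more than 3 SD from vehicle-only wells, actives on both sides; inactive = the rest.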

What was measured:
[1] = stimulators of nuclear beta-catenin in C2C12, primary screen, imaging, WNT3A-conditioned medium, mouse C2C12, NPC library (AID 1117326; in the data active = nuclear beta-catenin stimulation mostly above about 4.2%, no sharp cut-off; inactive = mostly below about 10%); settings: stronger effect = higher value
[2] = stimulators of insulin release from INS-1E, primary screen, cell-based, 5 mM glucose, NPC library (AID 1117329;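 active = compound raises insulin release from rat beta cells at 5 mM glucose, no numeric limit stated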); settings: rat INS-1E insulin secretion, at 10 µM, stronger effect = higher value
[3] = growth inhibition of GSK3B-pretreated HCT116 cells – cell-based, CellTiter-Glo, 0.2 to 20 µM (AID 1117336;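 active = compounds lowering colon cancer cell viability after pretreatment blocking the GSK3B kinase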); settings: HCT116 viability after GSK3B inhibitor, at 20 µM, stronger effect = higher value
[4] = inhibition of endothelial tube formation, primary screen, imaging, VEGF stimulated, CD31 staining, tube area, NPC library (AID 1117340;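 active = compound that reduces growth-factor-driven endothelial tube area in a mixed cell culture, no cutoff stated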); settings: VEGF-stimulated ADSC/ECFC co-culture, at 10 µM, stronger effect = higher value
[5] = glucagon-like peptide 1 release enhancers, primary assay, NCI-H716 cell line, NPC library (AID 1117341;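 active = compound raises GLP1 secretion from the human gut endocrine cells, with no numeric limit stated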); settings: NCI-H716 cells, at 10 µM, stronger effect = higher value
[6] = HCT116 colon cancer cell growth inhibition, primary screen, CellTiter-Glo luminescence, NPC library (AID 1117342;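 active = compounds that lower survival of HCT116 colon cancer cells in the luminescence readout, no numeric limit stated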); settings: at 20 µM (top of the series)
[7] = CellTiter-Glo luminescent readout of SW480 viability loss, NPC library primary (AID 1117343;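 active = compounds that lower viability of the colon cancer cells in the luminescence readout, with no numeric limit stated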); settings: CellTiter-Glo luminescence; at 20 µM (top of the series)
[8] = decreased DLD-1 cellular survival, CellTiter-Glo luminescent readout, NPC compound collection, primary HTS (AID 1117346;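 active = compounds that lower survival of DLD-1 colon cancer cells in the luminescence readout, no cutoff given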); settings: DLD-1 viability, CellTiter-Glo luminescence; at 20 µM (top of the series)
[9] = molecular target: 6-phosphogluconate dehydrogenase, decarboxylating (Homo sapiens) (UniProt P52209); experiment: 6PGD enzyme inhibitors, primary screen, biochemical, human, recombinant enzyme, NADPH absorbance (AID 1159550;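 active = at least 20% inhibition of 6-phosphogluconate dehydrogenase activity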); settings: recombinant 6PGD, NADPH absorbance 341 nm; at 10 µM; stronger effect = higher value
6-phosphogluconate dehydrogenase, decarboxylating (Homo sapiens), sequence (P52209 whole entry, looked up): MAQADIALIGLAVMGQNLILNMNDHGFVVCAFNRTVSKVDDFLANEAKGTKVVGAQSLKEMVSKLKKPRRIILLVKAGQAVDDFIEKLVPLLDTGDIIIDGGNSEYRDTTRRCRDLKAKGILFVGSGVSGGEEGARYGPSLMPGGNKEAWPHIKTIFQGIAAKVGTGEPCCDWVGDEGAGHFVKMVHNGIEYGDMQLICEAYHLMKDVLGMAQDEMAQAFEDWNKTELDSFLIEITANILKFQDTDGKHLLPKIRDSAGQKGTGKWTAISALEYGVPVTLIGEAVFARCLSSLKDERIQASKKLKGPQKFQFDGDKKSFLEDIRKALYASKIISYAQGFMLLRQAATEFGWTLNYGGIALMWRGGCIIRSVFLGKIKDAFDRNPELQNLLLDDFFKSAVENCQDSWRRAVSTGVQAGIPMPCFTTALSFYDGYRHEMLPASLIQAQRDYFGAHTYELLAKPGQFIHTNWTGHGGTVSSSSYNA

[10] = differential killing of epithelial or mesenchymal cells, primary screen, imaging, PC-3E GFP, TEM4-18 mCherry, co-culture (AID 1345086;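 active = compounds killing one labelled cell type while sparing the other, by normalised counts and ratio limits, not self-fluorescent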;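 as to all read-outs here: cells exposed to compound for 72 h before imaging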;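 as to red/green cell ratio (normalised): normalised mesenchymal count divided by normalised epithelial count so high means epithelial killing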); settings: imaging cell counts, at 1 µM; for red/green cell ratio (normalised): actives lie on both sides, counts scaled to control wells, 1 = unselective
[11] = sensitizers of A549 cells to miR-34 induction, primary screen, imaging, A549 dox-inducible miR-34, nuclei and caspase counts (AID 1347080;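 active = compounds whose cell count with miR-34 switched on is under 0.7 times the count with it off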); settings: A549 miR-34 inducible, Hoechst nuclei count, 48 h
[12] = survival rescue of mitochondrial mutant cells in low glucose, primary screen, MELAS cybrids, Rieske KO mouse fibroblasts, CellTiter-Glo (AID 1508586;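 active = mean z-score across replicates of 1.96 or higher in either the MELAS or the Rieske mutant cell line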;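 also: z relative to plate mean and SD of compound and empty wells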)
F380Y = experiment: modulators of BK channel variants, profiling panel, selectivity assay, cell-based, U2OS BacMam, thallium flux, beta subunits (AID 1259406); settings: at 30 µM;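 also: initial slope of Thallos dye fluorescence rise after thallium is added; log ratio against the mean of 0.3% DMSO vehicle wells on the same plate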
F380Y/beta1 = experiment: as above; settings: at 30 µM
F380Y/beta2Delta = experiment: as above; settings: at 30 µM
F380Y/beta4 = experiment: as above; settings: at 30 µM
[13] = molecular target: Calcium-activated potassium channel subunit alpha-1 (Homo sapiens) + Leucine-rich repeat-containing protein 26 (Homo sapiens) (UniProt Q12791+Q2I0M4); experiment: as above; settings: F380Y/Slo1WT/gamma1, at 30 µM
Calcium-activated potassium channel subunit alpha-1 (Homo sapiens) + Leucine-rich repeat-containing protein 26 (Homo sapiens), sequence (Q2I0M4 whole entry, looked up, one chain of several): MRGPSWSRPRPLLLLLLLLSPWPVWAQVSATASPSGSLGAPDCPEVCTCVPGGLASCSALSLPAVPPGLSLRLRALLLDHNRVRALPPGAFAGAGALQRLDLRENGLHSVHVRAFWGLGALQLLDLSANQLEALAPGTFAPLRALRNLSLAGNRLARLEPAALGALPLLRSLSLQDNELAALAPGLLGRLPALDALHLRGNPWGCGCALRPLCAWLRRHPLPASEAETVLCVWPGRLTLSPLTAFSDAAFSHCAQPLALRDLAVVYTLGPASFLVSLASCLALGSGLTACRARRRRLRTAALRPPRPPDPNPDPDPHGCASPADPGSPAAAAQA

R275C = experiment: as above; settings: at 30 µM
R275C/beta1 = experiment: as above; settings: at 30 µM
[14] = measured here: epithelial PC-3E GFP cell survival
[15] = measured here: mesenchymal TEM4-18 mCherry cell survival
[16] = stronger effect = lower value, cell number ratio, induced over uninduced
[17] = measured here: relative caspase fold change +Dox/-Dox
[18] = measured here: total cells with miR-34 induction, stronger effect = lower value
[19] = measured here: total cells without miR-34 induction
[20] = MELAS cybrid survival, CellTiter-Glo 48 h, stronger effect = higher value
[21] = Rieske KO mouse fibroblast survival, CellTiter-Glo 72 h

CO[C@@]1(NC(=O)Cc2cccs2)C(=O)N2C(C(=O)O)=C(COC(N)=O)CS[C@@H]21
-0.518: z-score [12, 21]
-0.5%: nuclear beta-catenin stimulation ([1]; stimulation, at 2 µM)
10300 and 10400 and 12700: cell count [11, 19]
inactive: nuclear beta-catenin stimulation ([1]; at 10 µM) -1.4% | insulin secretion stimulation [2] 2.1% | viability decrease [3] -11.8% | tube area decrease [4] 26.2% | GLP1 secretion stimulation [5] -1.2% | inhibition of viability [6] 14.8% | viability decrease (inhibition) [7] 8.9% | viability decrease (inhibition) [8] -14.4% | inhibition [9] 8.52% | red/green cell ratio (normalised) [10] 1.1 | fold change [11, 16] 1.01 and 0.868 and 0.891 | z-score [12, 20] 0.626 | log fold change Tl+ flux (F380Y) 0.0585 | log fold change Tl+ flux (F380Y/beta1) -0.00712 | log fold change Tl+ flux (F380Y/beta2Delta) -0.00432 | log fold change Tl+ flux (F380Y/beta4) -0.02 | log fold change Tl+ flux [13] -0.0176 | log fold change Tl+ flux (R275C) 0.0592 | log fold change Tl+ flux (R275C/beta1) 0.00671
10400 and 9040 and 11300: cell count [11, 18]
1.09: normalised cell number [10, 15]
8.44 and 1.64 and 2.66: fold change [11, 17]
0.99: normalised cell number [10, 14]

CC(C)(C)NCC(O)COc1cccc2c1C[C@H](O)[C@H](O)C2 (some centres undefined)
10500 and 11100: cell count [11, 18]
-0.345: z-score [12, 21]
inactive: nuclear beta-catenin stimulation ([1]; at 10 µM) 1.8% | insulin secretion stimulation [2] -1.2% | viability decrease [3] -26.3% | tube area decrease [4] 13.1% | GLP1 secretion stimulation [5] -1.3% | inhibition of viability [6] 4.4% | viability decrease (inhibition) [7] 2.8% | viability decrease (inhibition) [8] -5.7% | inhibition [9] 6.69% | red/green cell ratio (normalised) [10] 1.06 | fold change [11, 16] 0.964 and 0.863 | z-score [12, 20] 0.625 | log fold change Tl+ flux (F380Y) 0.0119 | log fold change Tl+ flux (F380Y/beta1) 0.00674 | log fold change Tl+ flux (F380Y/beta2Delta) 0.0306 | log fold change Tl+ flux (F380Y/beta4) 0.0116 | log fold change Tl+ flux [13] 0.00167 | log fold change Tl+ flux (R275C) -0.00576 | log fold change Tl+ flux (R275C/beta1) -0.0239
10900 and 12900: cell count [11, 19]
-0.2%: nuclear beta-catenin stimulation ([1]; stimulation, at 2 µM)
2.62 and 3.63: fold change [11, 17]
1.1: normalised cell number [10, 15]
1.04: normalised cell number [10, 14]

NC(=O)c1cnccn1
active: log fold change Tl+ flux (F380Y/beta2Delta) -0.0799
-0.7%: nuclear beta-catenin stimulation ([1]; stimulation, at 2 µM)
inactive: nuclear beta-catenin stimulation ([1]; at 10 µM) -0.1% | insulin secretion stimulation [2] -1.9% | viability decrease [3] 0.65% | tube area decrease [4] 14.5% | GLP1 secretion stimulation [5] 3.1% | inhibition of viability [6] -20.7% | viability decrease (inhibition) [7] -1.8% | viability decrease (inhibition) [8] -1.9% | inhibition [9] -8.25% | red/green cell ratio (normalised) [10] 1.13 | z-score [12, 20] -0.184 and 0.644 | log fold change Tl+ flux (F380Y) -0.0194 | log fold change Tl+ flux (F380Y/beta1) 0.0317 | log fold change Tl+ flux (F380Y/beta4) 0.0145 | log fold change Tl+ flux [13] -0.0208 | log fold change Tl+ flux (R275C) -0.0218 | log fold change Tl+ flux (R275C/beta1) 0.0553
1.03: normalised cell number [10, 15]
0.91: normalised cell number [10, 14]
-1 and -0.0443: z-score [12, 21]
